Source: the supplement of paper PMC6555819

What was measured:
Assay in all cases: PBM binding z-score (relative to random genomic background probes); higher = stronger binding; sequences stand for … in GC…GCGATTGACAGCGTAGAATGAAGG
[1] = test system: FXR:RXRa (NR concentration 270 nM, RXRa partner concentration 90 nM)
Outline: (§1)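 Binding z-scores were set against random background probes. The data came from custom Agilent 4×180K protein-binding microarrays carrying double-stranded probes with 34-nt variable regions, incubated 1 h with ligand-free nuclear receptor dimers. Partner-specific antibodies detected binding, and scanned fluorescence was regression-normalized.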

[2] = test system: LXRa:RXRa (NR concentration 270 nM, RXRa partner concentration 90 nM)
Outline: as §1

[3] = test system: LXRa homodimer (NR concentration 270 nM)
Outline: as §1

[4] = test system: LXRb:RXRa (NR concentration 270 nM, RXRa partner concentration 90 nM)
Outline: as §1

[5] = test system: LXRb homodimer (NR concentration 270 nM)
Outline: as §1

[6] = test system: PPARa:RXRa (NR concentration 270 nM, RXRa partner concentration 90 nM)
Outline: as §1

[7] = test system: PPARg:RXRa (NR concentration 180 nM, RXRa partner concentration 90 nM)
Outline: as §1

[8] = test system: PPARg:RXRa 270nM:90nM, anti-RXR (NR concentration 270 nM, RXRa partner concentration 90 nM)
Outline: as §1

[9] = test system: PPARg:RXRa 30nM:10nM, anti-RXR (NR concentration 30 nM, RXRa partner concentration 10 nM)
Outline: as §1

[10] = test system: PPARg:RXRa 90nM:30nM, anti-RXR (NR concentration 90 nM, RXRa partner concentration 30 nM)
Outline: as §1

[11] = test system: PPARg:RXRa DBDmut IVT, anti-RXR (DBD mutation: RXRa K156A/R161A, NR concentration 270 nM, RXRa partner concentration 90 nM)
Outline: as §1

[12] = test system: PPARg:RXRa IVT, anti-PPARg (NR concentration 270 nM, RXRa partner concentration 90 nM)
Outline: as §1

[13] = test system: PPARg DBDmut:RXRa IVT, anti-PPARg (DBD mutation: PPARg1 K132A/R137A, NR concentration 270 nM, RXRa partner concentration 90 nM)
Outline: as §1

[14] = test system: PPARg DBDmut IVT, anti-PPARg (DBD mutation: PPARg1 K132A/R137A, NR concentration 270 nM)
Outline: as §1

[15] = test system: PPARg homodimer (NR concentration 180 nM)
Outline: as §1

[16] = test system: PXR:RXRa (NR concentration 270 nM, RXRa partner concentration 90 nM)
Outline: as §1

[17] = test system: PXR homodimer (NR concentration 270 nM)
Outline: as §1

[18] = test system: RARa:RXR (NR concentration 270 nM, RXRa partner concentration 90 nM)
Outline: as §1

[19] = test system: RARa homodimer (NR concentration 270 nM)
Outline: as §1

[20] = test system: RARb:RXRa (NR concentration 270 nM, RXRa partner concentration 90 nM)
Outline: as §1

Row | Sequence | PBM binding z-score [1] | PBM binding z-score [2] | PBM binding z-score [3] | PBM binding z-score [4] | PBM binding z-score [5] | PBM binding z-score [6] | PBM binding z-score [7] | PBM binding z-score [8] | PBM binding z-score [9] | PBM binding z-score [10] | PBM binding z-score [11] | PBM binding z-score [12] | PBM binding z-score [13] | PBM binding z-score [14] | PBM binding z-score [15] | PBM binding z-score [16] | PBM binding z-score [17] | PBM binding z-score [18] | PBM binding z-score [19] | PBM binding z-score [20]
1 | GGGACGAGGGCAAGTTGATAGCAGAGTTTGATGG | 1.19 | 0.762 | 0.0189 | 1.18 | 0.857 | 1.42 | 1.09 | 1.2 | 0.448 | 0.913 | 2.39 | 2.34 | -0.115 | 0.569 | 1.21 | 1.15 | 0.763 | 0.688 | -0.141 | 2.91
2 | GGAACGAGGGCAAGTTGATAGAAGAGTTTGATGG | 0.705 | 0.396 | -0.176 | 0.213 | -0.242 | 1.41 | 1.29 | 0.969 | 0.173 | 0.351 | 3.6 | 2.75 | -0.45 | 0.0544 | 0.482 | 0.801 | 0.693 | 0.45 | 0.336 | 2.64
3 | GCTAGTTGGTCAGTAAAAGGTCACATACCGGTCG | 2.76 | 4.16 | 4.82 | 4.01 | 0.816 | 4.22 | 2.57 | 4.42 | 2.3 | 3.92 | 1.23 | 2.96 | 0.372 | 0.203 | 6.37 | 4.88 | 0.988 | 5.66 | 3.62 | 4.23
4 | AGATTGAGGTTAAGATCAGGGAAACAGAATACAT | 2.48 | 2.1 | 0.386 | 2.06 | 0.34 | 3.45 | 1.96 | 2.19 | 0.935 | 1.82 | 2.1 | 2.29 | 1.37 | 1.38 | 1.06 | 1.3 | 0.986 | 1.87 | 1.33 | 2.08
5 | CGAACTAGGTCATTGGCAGGACAGTGAATAGTAA | 4.29 | 2.62 | 0.219 | 1.66 | -0.306 | 4.73 | 7.68 | 6.26 | 3.37 | 5.72 | 8.14 | 8.31 | 3.04 | 0.566 | 1.51 | 1.61 | -0.0888 | 2.11 | 0.516 | 3.71
6 | CCAGACAGGTGAAAGTTAACTCAGTCTGGTACGC | -0.0765 | 0.237 | -0.419 | 0.191 | -0.617 | 2.21 | 2.62 | 4.15 | 1.99 | 3.83 | 1.64 | 1.56 | -0.637 | -0.25 | 0.325 | 0.141 | -0.35 | 0.616 | -0.352 | 1.04
7 | GATAGAGGGTCAGCTAGAGGCCAGAGTATGGAAA | 3.79 | 2.41 | -0.113 | 2.02 | -0.604 | 3.92 | 2.36 | 2.57 | 0.476 | 1.54 | 1.62 | 2.24 | -0.25 | -0.22 | 1.64 | 2.44 | -0.0848 | 3.7 | 0.224 | 3.85
8 | CCTACTAGGCCATCAGGTCATTGATATCAACGTT | 2.15 | 1.63 | 1.62 | 2.16 | 0.844 | 3.19 | 3.75 | 4 | 2.04 | 3.5 | 6.04 | 5.32 | 0.857 | 0.291 | 1.87 | 2.04 | 1.66 | 2.59 | 1.47 | 2.45
9 | TCTGCTAGGTCAATGATGGTCAGCTAATCTGCTA | 2.48 | 2.82 | -0.0629 | 1.38 | -0.0652 | 2.69 | 1.53 | 2.35 | 1.77 | 2.05 | 3.8 | 3.49 | 0.246 | -0.13 | 0.244 | 1.02 | -0.71 | 1.46 | -0.32 | 3.72
10 | AGAACGAGGGCACGCTGAGTTGATGGCAGAGTAG | 0.805 | 0.828 | -0.81 | 0.0668 | -1.05 | 2.22 | 2.22 | 1.63 | 0.228 | 1.27 | 4.26 | 3.81 | 0.605 | -0.669 | 0.179 | 1.13 | -0.226 | 0.999 | -0.371 | 2.38
11 | TCTAGCAGGCCAGAGGGTCACTCACGAGGTACGG | 0.586 | 0.658 | -0.609 | 1.13 | -1.2 | 2.2 | 1.46 | 2.63 | 1.82 | 2.54 | 0.776 | 0.783 | -0.376 | -1.19 | 1.31 | 1.51 | -0.605 | 2.52 | -0.397 | 2.25
12 | CCTACTGGGCCAAGGTTATTGATCAGTCAAAGCA | 0.116 | 0.594 | -0.113 | 0.269 | -0.596 | 1.78 | 2.64 | 3.06 | 0.701 | 2.48 | 3.46 | 3.58 | -0.243 | -0.723 | 0.597 | 0.145 | -0.133 | 0.421 | -0.486 | 0.659
13 | CAAACTAAGTCACGAAAGGTCAAAGTCGAATGAC | 5.23 | 6.68 | 6.01 | 5.99 | 2.17 | 5.89 | 4.13 | 4.96 | 2.48 | 4.04 | 2.8 | 3.64 | 0.905 | 0.93 | 3.63 | 6.08 | 2.1 | 6.41 | 1.43 | 4.83
14 | TCATATAGGTAAACAGGTTAAAGTCCGTAAGTTA | 0.775 | 1.24 | 0.749 | 1.34 | 0.393 | 2.69 | 2.85 | 3.9 | 4.25 | 3.91 | 4.76 | 4.3 | 1.02 | 1.02 | 1.31 | 1.29 | 0.911 | 1.79 | 1.77 | 0.998
